“And” between values parts separate entries of the source, which are not always exact repeats. Equal entries are not always repeated. The campaign covered roughly 5,500 compounds. About 2,000 (36%) were called active. About 18% were inconclusive and are not listed. Cut-off read from the data, not from the text of the source: active = normalized growth mostly below about 0.91 (no sharp cut-off); inconclusive = no clear call, values can overlap the other calls; inactive = mostly above about 0.92. The list shows a part of the results.
Assay: chemical genetic growth profiling, strain panel (AID 1159580);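 note: tested at 20 µM; growth read once vehicle control cultures reached saturation at 30 °C; 1 = growth at the plate median or of vehicle wells; lower values mean less growth of the strain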
Details: S. cerevisiae deletion strains, growth OD

Measured: normalized growth

NCC(=O)CCC(=O)O
inactive: locus YAL013W, strain DEP1, active compounds read low 1.01 | locus YAL021C, strain ccr4, active compounds read low 1 | locus YAL026C, strain drs2, active compounds read low 1.01 | locus YAL030W, strain snc1, active compounds read low 0.99 | locus YBL061C, strain skt5, active compounds read low 0.979 | locus YBR009C, strain hhf1, active compounds read low 1.03 | locus YBR021W, strain FUR4, active compounds read low 1.04 | locus YBR023C, strain chs3, active compounds read low 0.995 | locus YBR171W, strain sec66, active compounds read low 0.962 | locus YBR229C, strain ROT2, active compounds read low 1.02 | locus YBR231C, strain swc5, active compounds read low 0.968 | locus YBR279W, strain paf1, active compounds read low 0.997 | locus YCL011C, strain gbp2, active compounds read low 1 | locus YCL016C, strain dcc1, active compounds read low 0.998 | locus YCL029C, strain bik1, active compounds read low 0.995 | locus YCL061C, strain MRC1, active compounds read low 0.983 | locus YCL069W, strain vba3, active compounds read low 0.989 | locus YCR088W, strain abp1, active compounds read low 0.987 | locus YDL005C, strain med2, active compounds read low 0.96 | locus YDL035C, strain GPR1, active compounds read low 1.02 | locus YDL040C, strain nat1, active compounds read low 0.979 | locus YDL074C, strain BRE1, active compounds read low 1.02 | locus YDL101C, strain DUN1, active compounds read low 1.01 | locus YDL134C, strain PPH21, active compounds read low 1.01 | locus YDL185W, strain tfp1, active compounds read low 0.994 | locus YDL192W, strain arf1, active compounds read low 0.992 | locus YDR001C, strain nth1, active compounds read low 0.997 | locus YDR069C, strain doa4, active compounds read low 0.979 | locus YDR101C, strain arx1, active compounds read low 0.988 | locus YDR137W, strain rgp1, active compounds read low 0.979 | locus YDR150W, strain NUM1, active compounds read low 1.02 | locus YDR159W, strain sac3, active compounds read low 1 | locus YDR162C, strain NBP2, active compounds read low 1.01 | locus YDR195W, strain ref2 0.945 | locus YDR297W, strain sur2, active compounds read low 0.99 | locus YDR318W, strain mcm21, active compounds read low 0.978 | locus YDR334W, strain swr1, active compounds read low 0.984 | locus YDR335W, strain msn5, active compounds read low 0.995 | locus YDR388W, active compounds read low 0.986 | locus YDR392W, strain spt3, active compounds read low 1.05 | locus YDR502C, strain sam2, active compounds read low 0.995 | locus YEL003W, strain gim4, active compounds read low 0.992 | locus YEL037C, strain rad23, active compounds read low 0.979 | locus YEL061C, strain CIN8 (second series), active compounds read low 0.99 | locus YEL061C, strain CIN8, active compounds read low 1.01 | locus YER015W, strain faa2, active compounds read low 0.996 | locus YER016W, strain bim1, active compounds read low 1.01 | locus YER110C, active compounds read low 0.991 | locus YER111C, strain swi4, active compounds read low 0.972 | locus YER155C, strain BEM2 (second series), active compounds read low 0.955 | locus YER155C, strain BEM2, active compounds read low 1.01 | locus YER167W, strain BCK2, active compounds read low 1.01 | locus YFR010W, strain ubp6, active compounds read low 0.973 | locus YGL078C, strain dbp3, active compounds read low 0.99 | locus YGL086W, strain mad1, active compounds read low 1 | locus YGL167C, strain pmr1, active compounds read low 0.974 | locus YGL173C, strain kem1, active compounds read low 0.971 | locus YGL227W, strain vid30, active compounds read low 0.988 | locus YGL240W, strain doc1, active compounds read low 0.965 | locus YGL248W, strain PDE1, active compounds read low 1.01 | locus YGL253W, strain hxk2, active compounds read low 1.01 | locus YGR078C, strain PAC10, active compounds read low 1.02 | locus YGR135W, strain pre9, active compounds read low 0.982 | locus YGR229C, strain SMI1, active compounds read low 1.02 | locus YGR252W, strain gcn5, active compounds read low 0.975 | locus YHR013C, strain ard1, active compounds read low 0.964 | locus YHR027C, strain rpn1, active compounds read low 1 | locus YHR030C, strain SLT2, active compounds read low 1.01 and 1.03 | locus YHR079C, strain IRE1 (second series), active compounds read low 0.982 | locus YHR079C, strain IRE1, active compounds read low 1.03 | locus YHR094C, strain hxt1, active compounds read low 0.99 | locus YHR129C, strain ARP1, active compounds read low 1.01 | locus YHR142W, strain chs7, active compounds read low 0.981 | locus YHR200W, strain rpn10, active compounds read low 0.99 | locus YIL066C, strain RNR3, active compounds read low 1.02 | locus YIL073C, strain SPO22, active compounds read low 1.01 | locus YIL125W, strain kgd1, active compounds read low 0.997 | locus YIR030C, strain dcg1, active compounds read low 0.994 | locus YJL092W, strain hpr5, active compounds read low 0.969 | locus YJL095W, strain BCK1 (second series), active compounds read low 0.984 | locus YJL095W, strain BCK1, active compounds read low 1.01 and 1.03 | locus YJL115W, strain asf1, active compounds read low 0.967 | locus YJL129C, strain trk1, active compounds read low 0.98 | locus YJL134W, strain LCB3, active compounds read low 1.01 | locus YJL154C, strain vps35, active compounds read low 0.979 | locus YJL164C, strain tpk1, active compounds read low 1 | locus YJL166W, strain qcr8, active compounds read low 0.924 | locus YJL168C, strain set2, active compounds read low 0.984 | locus YJL187C, strain SWE1 (second series), active compounds read low 1.01 | locus YJL187C, strain SWE1, active compounds read low 0.982 | locus YJR043C, strain POL32, active compounds read low 1.01 | locus YJR066W, strain TOR1, active compounds read low 0.986

From PubChem BioAssay AID1159580 (chemical genetic matrix, 2015)
